Values joined by “and” are separate entries in the source; they are usually repeats but may differ in a detail not shown here. Equal values may be shown once. This is part of a sample that, as a whole, favours compounds with a hit. Of some 79,000 tested, about 15% had one in any assay. No stated cut-off is given here; in the data, active means growth inhibition above about 70%; inactive means the rest.
Legend:
[1] = NCI Yeast Anticancer Drug Screen. Data for the rad50 strain (AID 155);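 further: 0% = growth of vehicle-only cultures of the same strain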; conditions: S. cerevisiae rad50 strain growth inhibition, active compounds read high; at 50.0 µM unless noted
Method in brief: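 Relative growth inhibition (compound vs vehicle) was measured in yeast with a defined repair-gene alteration.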

[2] = NCI Yeast Anticancer Drug Screen. Data for the mec2-1 strain (AID 157); conditions: S. cerevisiae mec2-1 strain, active compounds read high; at 50.0 µM unless noted
Method in brief: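 mec2-1 yeast strain, carrying an alteration in DNA damage repair or cell cycle control, was exposed to compounds; growth inhibition was measured relative to vehicle-treated controls.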

[3] = NCI Yeast Anticancer Drug Screen. Data for the sgs1 mgt1 strain (AID 161);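 further: 0% = growth of cultures given vehicle only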; conditions: S. cerevisiae sgs1 mgt1 strain, active compounds read high; at 50.0 µM unless noted
Method in brief: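 Yeast cells carrying a defined DNA-repair defect were exposed to test compounds. Growth inhibition was measured relative to vehicle-treated controls.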

[4] = NCI Yeast Anticancer Drug Screen. Data for the cln2 rad14 strain (AID 165);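 further: 0% = growth equal to vehicle treated cultures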; conditions: S. cerevisiae cln2 rad14 strain, active compounds read high; at 50.0 µM unless noted
Method in brief: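 Yeast carrying cln2 and rad14 alterations (cell cycle control and DNA damage repair) were exposed to compounds. Growth inhibition was measured against vehicle-treated controls.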

[5] = NCI Yeast Anticancer Drug Screen. Data for the bub3 strain (AID 167); conditions: S. cerevisiae bub3 mutant strain, active compounds read high; at 50.0 µM unless noted
Method in brief: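 Screening used yeast with an engineered genetic alteration affecting cell cycle control. Compound-exposed cultures were compared with vehicle cultures, and reduced growth was taken as inhibition.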

[6] = NCI Yeast Anticancer Drug Screen. Data for the mlh1 rad18 strain (AID 175); conditions: S. cerevisiae mlh1 rad18 strain growth inhibition, active compounds read high; at 50.0 µM unless noted
Method in brief: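 Growth inhibition of the yeast strain was measured after compound exposure and expressed relative to vehicle-treated controls. The strain carries defined defects in DNA damage repair.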

Measured: growth inhibition

CCOCc1cccc2ccccc12
inactive: [1] -13.6% | [2] -33.9% | [3] -14.9% | [4] 9% | [5] -6.55% | [6] -23.9%

Cc1ccc(C2=CC=C(c3ccccc3)C2)cc1
inactive: [1] -22.1% | [2] 5.8% | [3] -24.1% | [4] 58.6% | [5] 4.4% | [6] 36.6%

COC(=O)C(Br)C(Br)c1cc(OC)c(OC)c(OC)c1 (stereo not given)
inactive: [1] 48.2% | [2] 9.6% | [3] 2.3% | [4] 40% | [5] 10.4% | [6] 14.2%

BrC1CC2CCC1CC2 (stereo not given)
inactive: [1] -14.7% | [2] -6.45% | [3] -7.2% | [4] -6.8% | [5] -7.05% | [6] 16.6%

COC1OC(C)C(OC(=O)c2ccccc2)C(OC(=O)c2ccccc2)C1OC(=O)c1ccccc1 (stereo not given)
inactive: [1] 16.2% | [2] -3.45% | [3] 3.75% | [4] -23.6% | [5] 1.95% | [6] 12.7%

O=CC(O)C(Cl)C(Cl)C(O)CCl (stereo not given)
inactive: [1] -0.65% and 2.1% | [2] -1.85% and -3.6% | [3] 0.65% and 8.3% | [4] 9.75% and -46% | [5] -2.65% and -11% | [6] 40.7% and -14.5%

CCC[C@@H]1C(=O)N=C(N)N1C(=O)OCc1ccccc1
inactive: [1] 18.6% | [2] 8.4% | [3] 7.75% | [4] 1.8% | [5] -5.8% | [6] 2.5%

CCOC(=O)c1ccc2c(c1)C(=O)c1cc([N+](=O)[O-])ccc1-2
inactive: [1] 2.85% | [2] 13.2% | [3] 4.8% | [4] 10.6% | [5] 26.7% | [6] 23.1%

C/C(=N\NC(=O)Nc1ccc(N=Nc2ccccc2)cc1)c1ccncc1
inactive: [1] 17.4% | [2] 10.5% | [3] 19.1% | [4] 1.5% | [5] 14.3% | [6] 10.7%

CNCCc1cn(C2OC(CO)C(O)C(O)C2O)cn1 (stereo not given)
inactive: [1] -7.15% | [2] -17.6% | [3] -22.3% | [4] -40.9% | [5] -28.4% | [6] -13.3%

O=[N+]([O-])C(c1ccccc1)C(c1ccccc1)C(c1ccccc1)[N+](=O)[O-] (stereo not given)
inactive: [1] 4.25% | [2] 6.05% | [3] 5.6% | [4] 23.2% | [5] 22.6% | [6] 10%

CO/N=C(/NC(=O)OC)c1ccccc1
inactive: [1] 10.8% | [2] 18.4% | [3] -5% | [4] -20.2% | [5] 14.4% | [6] -15.3%

C#CC(=O)CCC
inactive: [1] 26.6% | [2] -5.8% | [3] -4.7% | [4] -1.1% | [5] 32.5% | [6] 15.6%

CCCCCCC(=O)C/C(CCC(=O)N(Cc1ccccc1)Cc1ccccc1)=N\Nc1ccc([N+](=O)[O-])cc1[N+](=O)[O-]
inactive: [1] 12.8% | [2] 16.1% | [3] -13.3% | [4] 27.4% | [5] -11.4% | [6] -20.5%

CCOC(=O)C1=C(C(=O)c2ccc(OC)cc2)C(c2ccc([N+](=O)[O-])cc2)C(C(=O)c2ccc(OC)cc2)=C(C(=O)OCC)N1
inactive: [1] 11.1% | [2] 5.8% | [3] 0.1% | [4] 14.1% | [5] 4.95% | [6] -3.25%

CC(C)N(C(C)C)S(C)(=O)=O
inactive: [1] -0.3% | [2] -0.5% | [3] -3.9% | [4] -17.8% | [5] 10.3% | [6] 3.1%

CSc1nc(C)cc(Nc2ccc(O)c(CN3CCCCC3)c2)n1
inactive: [1] 19.4% | [2] -20.3% | [3] -27.3% | [4] 10.4% | [5] -32.6% | [6] 2.6%

CN(/C(=N/C(=S)NCc1ccccc1)SCc1ccccc1)c1ccccc1
inactive: [1] 38% | [2] 29.6% | [3] 35.6% | [4] 9.45% | [5] 38.1% | [6] 58%

COc1c(OC(C)=O)ccc(/C=C2\N=C(C)OC2=O)c1[N+](=O)[O-]
inactive: [1] -8.3% | [2] -4.75% | [3] 5.25% | [4] 16.5% | [5] 11.1% | [6] 9.2%

Cc1cccc[n+]1C
inactive: [1] 3.45% | [2] 4.35% | [3] 0.05% | [4] -19.2% | [5] 22.9% | [6] 4.05%

OCC(O)C1OC(O)C(O)C(O)C1O (stereo not given)
inactive: [1] 1.45% | [2] -7.75% | [3] -32.2% | [4] -49.4% | [5] -6.75% | [6] 10.4%

CCOC(OCC)c1cc(=O)[nH]c(NC(C)=O)n1
inactive: [1] -1.15% | [2] 0.05% | [3] 10% | [4] -11.9% | [5] -1.25% | [6] 5.4%

Cc1ccc(C)c(N=Nc2c(C)nc(N)nc2C)c1
inactive: [1] 1.8% | [2] -10.2% | [3] -9.45% | [4] -34.2% | [5] -22.1% | [6] -3.05%

C=C(C)C(C)/C(C)=N/NC(N)=O (stereo not given) (tested in a mixture with another compound)
inactive: [1] 6.85% | [2] 3.3% | [3] -5.75% | [4] 10.4% | [5] 10.6% | [6] -15.8%

CN(C)CC=C(c1ccccc1)c1ccccc1
inactive: [1] -11.9% | [2] -16.4% | [3] -3.3% | [4] -4.05% | [5] -8.85% | [6] 6.6%

CCOC(=O)C1SC(=Nc2ccccc2)N=C1C (stereo not given)
inactive: [1] 11.3% | [2] -11.7% | [3] 28.1% | [4] -4.15% | [5] -19.6% | [6] -4.5%

Cc1ccccc1C(=O)NC(O)(C(F)(F)F)C(F)(F)F
inactive: [1] 2.4% | [2] 10.2% | [3] 14.6% | [4] 32.9% | [5] 16.9% | [6] 5.05%

COc1cccc2c1C(=O)c1c(O)c(CCl)cc(OC)c1C2=O
inactive: [1] 16.9% | [2] -4.6% | [3] 20.9% | [4] -33% | [5] 5.6% | [6] 14.9%

O=C1CSC(c2ccc(O)cc2)N1c1nncs1 (stereo not given)
inactive: [1] 0.4% | [2] -0.75% | [3] 16.8% | [4] -0.55% | [5] 5.6% | [6] 11.9%

COc1ccc(/C(=N\NC(=S)NN)C(c2ccc(OC)cc2)C2C(=O)Oc3ccccc32)cc1 (stereo not given)
inactive: [1] 13.4% | [2] 5.85% | [3] 38.4% | [4] -9.3% | [5] 12.7% | [6] 2.85%

O=C(Nc1cccc(Cl)c1)Oc1c([N+](=O)[O-])cc(Cl)cc1[N+](=O)[O-]
inactive: [1] 13.2% | [2] 6.75% | [3] 21.1% | [4] -12% | [5] 0.15% | [6] 28.3%

COC(=O)C(C(=O)C(=O)Nc1ccccc1OC)c1csc(-n2nc(-c3ccccc3)cc2-c2ccccc2)n1 (stereo not given)
inactive: [1] 0.65% | [2] -7.85% | [3] -11.2% | [4] 21.4% | [5] 52.1% | [6] 4.95%

CC(C)(C)CC(=O)NC1CCCCC1
inactive: [1] -6.55% | [2] -5.8% | [3] 12.2% | [4] -23.1% | [5] 3.4% | [6] 13.7%

O=C(OCc1ccccc1)ON1C(=O)C2C3C=CC(C3)C2C1=O (stereo not given)
inactive: [1] -26.4% | [2] -54.2% | [3] 12.5% | [4] -9.1% | [5] -19% | [6] 5.05%

CC(=O)c1ccc(NC(=O)C(=O)C(C(=O)c2ccc(Cl)c(Cl)c2)C2OC(=O)c3ccccc32)cc1 (stereo not given)
inactive: [1] 44.6% | [2] 38.8% | [3] 13.7% | [4] 54.1% | [5] 60.3% | [6] 49.3%

COCCOC(=O)OCCOC
inactive: [1] -1.5% | [2] 3.65% | [3] 4.75% | [4] -31.7% | [5] -12.8% | [6] 11.7%

N#Cc1ccc(OC(=O)Nc2ccc(F)cc2)cc1
inactive: [1] -4.1% | [2] -14.2% | [3] 12.2% | [4] 18.6% | [5] 10.7% | [6] 8.8%

S=c1c(-c2ccccc2)cnc2sccn12
inactive: [1] 40.9% | [2] 29.8% | [3] 8.3% | [4] -22.6% | [5] 19.8% | [6] 18.4%

CCN(CC)CCC1CCCCN1CC(=O)N1c2ccccc2NC(=O)c2ccccc21 (stereo not given)
inactive: [1] -2.9% | [2] 2% | [3] 8.9% | [4] 8.2% | [5] -0.9% | [6] 0.25%

C(=Nc1cccnc1)c1ccc(C=Nc2cccnc2)cc1
inactive: [1] 21.9% | [2] 37.5% | [3] 30.3% | [4] 25.1% | [5] 33.8% | [6] 33%

Source: PubChem BioAssay (NCI)
